HCMV antiviral – blocks human cytomegalovirus replication | HFF cells, HCMV-luciferase reporter, 72 h; hits give low values | activity change, negative = inhibition, % at 57.5 µM | actives 4.5% (n = 410,000); in the data active = activity change below about -60%; inconclusive = no clear call, values can overlap the other calls; inactive = above about -39%; also: % is scaled to controls: 0 for no effect and ±100 for the full control effect
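Luciferase read-out from HCMV-luciferase-infected HFFs (MOI 1 PFU/cell) 72 h post infection at 37C; compounds added after 16 h cell attachment; activity normalized between buffer-only basal and Salinomycin (10uM) inhibitor controls.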
Pf growth 48h – P. falciparum growth inhibition at 48 hours (one generation) | P. falciparum luciferase growth in erythrocytes, 48 h | Potency, µM (titrated, usually from 28.7 µM), without a hit: at the highest dose activity change, negative = inhibition, hits mostly inhibitors | actives 5.9% (n = 310,000); also: potency is read from the fitted curve at half-maximal effect; % is scaled to controls: 0 for no effect and ±100 for the full control effect
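In quantitative HTS format, infected erythrocytes bearing luciferase-reporter parasites were treated for a single generation at 37 C. Luminescence after adding detection reagent served as the growth measure.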
Cycloheximide cs – counter-screen for Shiga toxin inhibitors: cycloheximide protein synthesis inhibition; cell reporter, cycloheximide protein synthesis inhibition counterscreen; max response, %; actives 12% (n = 300,000); AID 2314; in the data active = max response mostly above about 13%, no sharp cut-off; inactive = mostly below about 14%; also: read at 38.3 µM for the half of the compounds with a filed dose; 0% is about no effect
Shiga inhibitor – blocks Shiga toxin action in Vero cells; Vero cells, Shiga toxin protein synthesis inhibition reporter; actives 9.2% (n = 290,000); inhibition, % at 38.7 µM; in the data active = inhibition mostly above about 28%, no sharp cut-off; inactive = mostly below about 43%; also: 0% is about no effect
Pf growth 96h – inhibits malaria parasite growth, 96 h. P. falciparum luciferase reporter growth, 96 h. Potency, µM (highest dose often 28.7 µM), for the others: top-dose activity change, negative = inhibition, usual class: inhibitors. actives 6.9% (n = 320,000); also: potency is read from the fitted curve at half-maximal effect; % is scaled to controls: 0 for no effect and ±100 for the full control effect
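Compounds incubated with erythrocytes infected by luciferase-expressing P. falciparum (2% hematocrit, 0.05% parasitemia final) for 96 hours, 37 C in 5% CO2. Growth inhibition scored as decreased luciferase luminescence.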
An asterisk follows results filed as active; i = inactive; ? = inconclusive; nt = no result given; [ ] = remark or other dose. Shown are actives, neighbours in structure and some others; about 20% of the full set was active somewhere. Unless noted, calls follow the shape of the dose curve; as a rule, active = well fitted inhibition curve with a large enough effect; inconclusive = small, poorly fitted or top-dose-only effect, or another doubt; inactive = no such curve, though single readings can be large or run the other way.

SMILES	HCMV antiviral	Pf growth 48h	Cycloheximide cs	Shiga inhibitor	Pf growth 96h
Cn1cc(CN2CCCC(C(=O)Nc3cccc(-n4cccn4)c3)C2)cn1 (centres undefined)	-8	10%	-3	15	?
CC(O)CN1CCN(C(=O)CN2C(=O)NC(c3ccccc3)(c3ccccc3)C2=O)CC1 (centres undefined)	80	-21%	-3	-9	-57%
Cc1ccsc1C(=O)Nc1ccc(C(=O)O)cc1	48	nt	-1	10	92%
O=C(c1cccn2c(=O)c3cc4ccccc4cc3nc12)N1CCN(c2ccccc2)CC1	nt	?	23*	35*	?
CCOc1ccc(N(CC(=O)Nc2ccc(Cl)cc2)S(C)(=O)=O)cc1	47	nt	nt	nt	nt
COc1cccc(-n2c(SCC(=O)NCC3CCCO3)nc3c(c2=O)SCC3)c1 (centres undefined)	8	0%	-3	-1	10%
CCC(=O)N1CCc2cc(S(=O)(=O)NCCN3CCC(C)CC3)ccc21	1	nt	0	-7	1.7µM*
Cc1ccc(C(=O)Nc2ccc3c(c2)OCCO3)o1	44	nt	31*	35	275%
COC(=O)c1cn(NC(=O)C2CCC(C(C)(C)C)CC2)c(=O)c2ccccc12 (centres undefined)	54	16%	-3	-4	4.1µM*
Cc1cc(C)n2nc(Nc3ccccc3)cc2n1	208	72%	28*	88*	?
Cc1ccccc1C(=O)Nc1cccc(C(=O)OCc2cc(=O)n3ccsc3n2)c1	4	nt	nt	nt	nt
COc1ccc(C(CC(=O)Nc2ccc(F)c(Cl)c2)N2Cc3ccccc3C2=O)cc1OC (centres undefined)	-9	nt	nt	nt	nt
CCCCNc1c(-c2cccc(-c3ccc(OC)cc3)c2)nc2ccc(C)cn12	3	3.3µM*	nt	nt	3.7µM*
CC(=O)c1sc(Nc2cccc(C)c2)nc1C	51	43%	46*	91*	41%
CCOC(=O)c1c(-c2ccccc2)oc2cc(CN(C)C)c(O)c(CN(C)C)c12	-106*	nt	nt	nt	nt
COC(=O)c1ccc(/C=N\N2CCN(Cc3ccc(C)cc3)CC2)cc1	6	0%	-6	-12	15%
CN1C(=O)CSc2ccc(NC(=O)N3CCN(c4ccccc4)CC3)cc21	56	?	14	-3	24%
NC1=NC2(CS1)CSC(N)=N2	34	nt	nt	nt	nt
CCN(CC)c1ccc2c(C)c(-c3ccc(N)cc3)c(=O)oc2c1	?	?	27*	34*	?
CCOc1ccc(N2C(=O)c3cccnc3C2Nc2ccc(C)c(C)c2)cc1 (centres undefined)	2	nt	-1	-8	4.7µM*
Brc1ccc(-c2ccc(/C=N/Nc3nc(N4CCOCC4)nc(N4CCOCC4)n3)o2)cc1	?	12µM*	3	-4	11%
O=C(c1ccc(F)cc1)N1CC(=O)N2[C@@H](CO)[C@@H](c3ccc(Br)cc3)[C@@H]2C1	-1	nt	nt	nt	nt
Cc1ccc2nc(-c3ccc(NS(=O)(=O)c4ccc(F)cc4)cc3)sc2c1	-94*	163%	52*	159*	140%
N#Cc1c(Cl)nc2c(c1C#N)CCCC2	-75*	8%	-3	-5	-7%
O=C(C1=C[C@H](c2ccccc2)C[C@H](OCCCCO)O1)N1CCOCC1	1	50%	0	-14	52%
SMILES	HCMV antiviral	Pf growth 48h	Cycloheximide cs	Shiga inhibitor	Pf growth 96h
O=c1oc2ccccc2cc1-c1csc(Cc2nc(-c3ccc(Cl)cc3)cs2)n1	-96*	18%	-1	-8	-5%
CCOC(=O)COc1ccc2c(=O)c(-c3ccccc3)coc2c1	-8	-13%	-6	-9	50%
O=C(Cc1cnc2ncnn2c1)N1CCc2c([nH]c3ccccc23)C1c1ccccn1 (centres undefined)	?	0%	4	-10	16%
CCOC(=O)[C@H]1[C@H]2COc3ccc(Cl)cc3[C@@H]2N2C(=O)CN(CC3CCCO3)C(=O)[C@@]12C (some centres undefined)	6	-12%	nt	nt	?
CCn1c(NCc2ccc(OC)c(OC)c2)nc2ccccc21	-28	nt	nt	nt	nt
Cc1cccc2cc(CN(CC3CCCO3)S(=O)(=O)c3ccccc3)c(=O)[nH]c12 (centres undefined)	?	-21%	-1	-1	-1%
O=C1N=C(N2CCCCC2)S/C1=C\c1ccccc1F	14	-1%	22*	61*	?
COc1ccc(CCNC(=O)c2cnc3sc(N4CCCCC4)nn3c2=O)cc1OC	-6	nt	nt	nt	nt
O=C(O)[C@@H]1CCCN1S(=O)(=O)c1cccc2cccnc12	-6	20%	nt	nt	73%
C(=C\c1ccco1)/C1=NN(c2ccccc2)C(c2ccco2)C1 (centres undefined)	nt	9%	40*	80*	?
Cc1ccc(-c2noc(CNC(=O)c3ccc(C)c(Cl)c3)n2)cc1	-27	nt	nt	nt	nt
N#CC1(Nc2ccc3ccccc3c2)CCCC1	9	nt	nt	nt	nt
CC(C)(C)OC(=O)N1CCC(c2c(C(=O)NCCN3CCCC3)cnn2-c2ccc(Cl)cc2)CC1	-16	nt	nt	nt	nt
COc1ccc(N(C(=O)c2snc(C(N)=O)c2N)C(C(=O)NC2CCCCC2)c2ccc(C)o2)c(OC)c1 (centres undefined)	?	13µM*	5	-9	50%
CC1(C(=O)NS(=O)(=O)c2ccc(Cl)s2)CCN1C(=O)c1ccccc1CCc1ccccc1 (centres undefined)	1	nt	nt	nt	nt
CCOC(=O)[C@H]1[C@H]2COc3ccc(C)cc3[C@@H]2N2C(=O)c3cc(F)c(F)cc3NC(=O)[C@@]12C	-26	12µM*	nt	nt	?
COc1ccccc1-c1oc2ccccc2c1-c1ccc2cc[nH]c2c1	13	2.1µM*	nt	nt	?
COc1ccccc1N(C)S(=O)(=O)c1ccc(C(=O)NCCCN2CCCC2=O)cc1	-4	nt	nt	nt	nt
CCCc1c(-c2ccccc2F)ncn1CCc1ccccc1OC	-95*	nt	nt	nt	nt
O=C(COc1cc(Cl)c(Cl)cc1Cl)NC(=O)Nc1ccc2c(c1)OCCO2	96	90%	76*	145*	135%
CC(=O)c1ccc2cccc3c2c1N=CN3C	-63*	-29%	-6	-3	32%
CCc1ccc(-n2c(CCC(=O)O)ccc2-c2cccs2)cc1	16	nt	nt	nt	nt
O=C(Cn1c(=O)n(Cc2ccc(F)cc2)c(=O)c2sc3ccccc3c21)Nc1ccc(F)cc1F	5	nt	-11	5	nt
Cc1cc(=O)oc(C)c1C(=O)OCC(=O)c1ccc(Cl)cc1	-15	0%	35*	80*	30%
CSc1sccc1/C=C(/C#N)C(=O)c1ccco1	-17	20%	11	18	12%
CN(NC(=O)C(=O)NCc1ccco1)C(=O)Nc1ccc(Cl)cc1	16	nt	nt	nt	nt
CCOC(=O)c1c(C)oc2nc(C)nc(NCCc3ccc(S(N)(=O)=O)cc3)c12	-20	nt	nt	nt	nt
Cc1nn(Cc2ccc(C(=O)NC(C)(C)C)o2)c(C)c1Br	-80*	?	14	20	-13%
Cc1cccc(-c2noc(-c3ccc(Cl)cc3[N+](=O)[O-])n2)c1	167	72%	42*	82*	0%
